A selection: hits, their analogues and other compounds. The true share with any hit is near 2.3%.
TRPM1 prom inh – inhibitors of MITF-dependent TRPM1 promoter reporter, primary screen, cell-based, SK-MEL-5, single point, luciferase; SK-MEL-5 TRPM1 promoter luciferase, 24 h; inhibition, % at 12.5 µM; hit rate 0.83% among 330,000; AID 488899, 2010;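 active = mean inhibition across replicates of 60% or more, whatever share of single replicates reaches that level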
EBV LMP1 NFkB – EBV LMP1-driven NF-kappaB luciferase reporter inhibitors, primary screen, cell-based, luminescence, single point | hit rate 0.69% among 350,000 | LMP1-induced NF-kappaB luciferase reporter cells | AID 504558, 2011 | inhibition, % at 12.5 µM; in the data active = inhibition above about 41%;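 note: 0% = neutral control wells and 100% = reference inhibitor control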
Shn3 inh set2 – reduction of Shn3 3'UTR firefly luciferase signal, primary screen, Schnurri-3 inhibitor project, cell-based, Clone20 osteoblasts, set 2; AID 588674, 2011; hit rate 0.52% among 360,000; Clone20 osteoblast Shn3 3'UTR firefly luciferase, 24 h; inhibition, % at 12.5 µM;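 active = mean inhibition of at least 75% with every replicate also reaching 75%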;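 note: 0% = median of neutral control wells and 100% = pilot-screen positive control compound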
Gli-Sufu antag – Gli-Sufu pathway antagonists, primary screen, luciferase luminescence, Sufu-KO-LIGHT cells, uHTS; hit rate 0.74% among 340,000; AID 588413, 2011; inhibition, % at 5 µM; Sufu-KO-LIGHT fibroblasts, Gli luciferase reporter luminescence;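 active = inhibition above about 55%, limit read from the data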;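 note: 0% = DMSO-treated cells and 100% = wells with medium but no cells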
Jurkat NFkB inh – inhibitors of induced NF-kB luciferase reporter, primary screen, TCR NF-kB activation inhibitor project, cell-based, luminescence, uHTS; Jurkat, PMA/ionomycin-induced NF-kB luciferase reporter; inhibition, % at 4 µM; hit rate 0.53% among 330,000; AID 435003, 2010; in the data active = inhibition above about 50%
697 NFkB inh – inhibitors of PMA/ionomycin-induced NF-kB reporter, 697 cells, primary screen, B-cell NF-kB inhibitor project, cell-based, luminescence, uHTS | 697 B-cell NF-kB luciferase reporter, 16 h | hit rate 0.33% among 330,000 | inhibition, % at 4 µM; in the data active = inhibition above about 35%
* hit, by the source's call; ? = inconclusive; . = no result given.

SMILES	TRPM1 prom inh	EBV LMP1 NFkB	Shn3 inh set2	Gli-Sufu antag	Jurkat NFkB inh	697 NFkB inh
COc1ccc(S(=O)(=O)/N=C2/C=CC(=O)C(C)=C2C)cc1	7	-3	11	-5	-12	-55
OC[C@H]1O[C@@H](n2cnc3c(NCc4ccco4)ncnc32)[C@H](O)[C@@H]1O	66*	13	85	11	.	.
Cc1cccc(/C=C2/Sc3ccc(C(=O)NCCCN4CCOCC4)cc3NC2=O)c1	-7	-7	-10	.	8	-2
CC(=O)Nc1sc2c(c1-c1nc3ccccc3s1)CN(C(C)C)CC2	64*	-3	-24	-25	35	-5
CCSc1ccccc1C(=O)N1CCCC1	-6	-2	-5	-7	2	1
COc1cc(OC)c(/C=C2\SC(=O)N(CC(=O)Nc3ccccc3F)C2=O)c(OC)c1	7	44*	5	6	1	18
O=C(/C=C/Nc1cccc(O)c1)c1ccccc1	-7	-12	-24	-5	-109	-72
Cc1ccc(S(=O)(=O)/N=C2\C(=O)c3ccccc3C([O-])=C2n2cc[n+](CCC(C)C)c2)cc1	69*	-1	-3	9	22	1
CC1CCCCC1NC(=O)CSc1nncn1N (configuration not stated)	7	2	4	0	5	18
O=C(NCc1cccs1)c1nc2c(nnn2Cc2ccccc2Cl)c(=O)[nH]1	76*	76*	7	-3	.	.
O=C(c1cccc(F)c1)N1CCCN(C(=O)c2cccc(F)c2)CC1	-14	6	5	2	-20	3
Cn1cnc([N+](=O)[O-])c1S(=O)(=O)Oc1ccc(Cl)cc1	68*	-17	93*	1	.	.
COc1ccccc1N(C)S(=O)(=O)c1ccc(C(=O)Nc2cc(F)ccc2C)cc1	12	-7	83*	-14	-6	1
O=C(CCC(=O)OCC(=O)c1ccc(-c2ccccc2)cc1)Nc1cccc(Cl)c1	-5	-3	-12	-10	1	22
O=C1C2CCCN2C(c2cccs2)N1c1ccc(Cl)cc1 (configuration not stated)	7	-2	47	-6	7	-9
O=C1/C(=C/c2ccccc2[N+](=O)[O-])COc2ccccc21	85*	?	31	-7	17	-7
Cc1ccc(S(=O)(=O)N2CCN(c3ncnc4scc(-c5ccc(F)cc5)c34)CC2)cc1	28	-9	42	9	-9	-23
O=[N+]([O-])c1cccc2nc3ccccc3c(NCCCn3ccnc3[N+](=O)[O-])c12	82*	3	-4	10	.	.
COc1cc2cnc(C3=CCCCC3)cc2cc1OC	-18	9	-42	31	11	0
CCCCCC[n+]1ccccc1/C=C/c1ccc(N(C)C)cc1	.	.	76	.	.	.
CCC[C@@H](CN[C@@H](CNC)[C@H](C)CC)NCC1CCC(C(C)(C)C)CC1 (some centres not stated)	100*	-18	80	2	13	12
COC(=O)c1ccc(NC(=O)C2CCCN(S(C)(=O)=O)C2)cc1 (configuration not stated)	2	10	-2	-2	3	-1
O=C(C=C(O)c1ccc(Cl)cc1)C(=O)NNC(=O)C(O)(c1ccccc1)c1ccccc1	7	-1	98*	4	.	.
CCCCC1(Cc2ccc([N+](=O)[O-])cc2)C(=O)N(c2ccccc2)N(c2ccccc2)C1=O	18	27	92*	41	13	6
CCc1nn(CCCC(=O)NCc2cc(Br)ccc2OC)c(=O)c2cc3occc3n12	-5	11	10	26	4	-12
SMILES	TRPM1 prom inh	EBV LMP1 NFkB	Shn3 inh set2	Gli-Sufu antag	Jurkat NFkB inh	697 NFkB inh
CCOCCCNCc1ccc(OC)cc1	2	-1	-3	2	-2	20
CCCCNC(=O)/C(=C\c1ccc([N+](=O)[O-])o1)NC(=O)c1ccccc1	15	3	-2	-1	-4	6
CCOC(=O)c1csc(-c2ccc([N+](=O)[O-])cc2)n1	-26	-6	-7	-10	-31	-3
COc1ccc(C(=O)Nn2c(SCC(=O)c3ccc(Cl)cc3)nc3ccccc3c2=O)cc1	-2	48*	15	-1	-103	-114
COCc1nn2c(N)c(C#N)cnc2c1-c1ccccc1	10	0	95*	2	2	-5
O=C(NCc1cccc(C(F)(F)F)c1)C1CCCN(c2cnccn2)C1 (configuration not stated)	-4	0	-12	2	-4	-7
CCSc1nc2ccccc2n1C(=O)/C=C/c1ccc(OC)c(OC)c1	76*	82*	96*	8	43	-168
CN(C)c1ccc(/C=N/Nc2cccc(C(=O)O)c2)cc1	84*	61*	92*	-145	22	-47
COc1ccc(-n2c(SCC(=O)Nc3ccc4c(c3)OCO4)nc3c(c2=O)SCC3)cc1	2	76*	-4	-7	8	-24
O=C(Nc1cccc(Cl)c1Cl)C1CC(=O)N(c2ccc(Br)cc2)C1 (configuration not stated)	22	7	87*	-8	3	12
COc1ccc(C(=O)N2CCN(c3ccc([N+](=O)[O-])c(-n4nc(C)cc4C)c3)CC2)cc1	-1	4	33	-4	35	5
CC1CCC(C(C)C)C(OC(=O)Cn2nnc3c(cnn3-c3ccccc3)c2=O)C1 (configuration not stated)	0	-2	3	2	7	3
CCOc1ccc(C(C)=O)cc1CSC(=N)N	-33	0	26	-5	-11	-16
C=CCNC(=O)/C(C#N)=C\c1cc(Cl)c(O)c(OCC)c1	-8	-6	-18	1	.	.
CCc1ccc(CNC(=O)C2CCCN(c3nnc(C)c4c(C)n(-c5ccccc5)nc34)C2)cc1 (configuration not stated)	66*	17	42	49	26	-42
NS(=O)(=O)c1ccc2c(c1)C(=NO)c1cc(S(N)(=O)=O)ccc1-2	12	-16	19	1	-14	-12

Screening results: PubChem, several laboratories
